About 530 (0.24%) of roughly 220,000 compounds were called active. Cut-off read from the data, not from the text of the source: active = inhibition above about 13%; inconclusive = no clear call, values can overlap the other calls; inactive = below that. The sample as a whole holds a higher share of actives than the screen did. Measured potencies and affinities stand elsewhere.

For orientation: inhibition means the change of the read-out against control, counted positive when it falls.

The target in the assay is Bifunctional protein GlmU (Mycobacterium tuberculosis (strain ATCC 25618 / H37Rv)) (UniProt P9WMN3). The experiment in a line: inhibition of mycobacterial GlmU enzyme – biochemical, glucosamine-1-phosphate acetyltransferase (AID 1376).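 Note: 0% = complete reaction with vehicle and 100% = reaction without substrate.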 The conditions noted are these: M. tuberculosis GlmU acetyltransferase enzyme assay; hits give high values;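 tested at 30 µM in the primary screen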.
Chain of Bifunctional protein GlmU (Mycobacterium tuberculosis (strain ATCC 25618 / H37Rv)) (P9WMN3 whole entry, looked up): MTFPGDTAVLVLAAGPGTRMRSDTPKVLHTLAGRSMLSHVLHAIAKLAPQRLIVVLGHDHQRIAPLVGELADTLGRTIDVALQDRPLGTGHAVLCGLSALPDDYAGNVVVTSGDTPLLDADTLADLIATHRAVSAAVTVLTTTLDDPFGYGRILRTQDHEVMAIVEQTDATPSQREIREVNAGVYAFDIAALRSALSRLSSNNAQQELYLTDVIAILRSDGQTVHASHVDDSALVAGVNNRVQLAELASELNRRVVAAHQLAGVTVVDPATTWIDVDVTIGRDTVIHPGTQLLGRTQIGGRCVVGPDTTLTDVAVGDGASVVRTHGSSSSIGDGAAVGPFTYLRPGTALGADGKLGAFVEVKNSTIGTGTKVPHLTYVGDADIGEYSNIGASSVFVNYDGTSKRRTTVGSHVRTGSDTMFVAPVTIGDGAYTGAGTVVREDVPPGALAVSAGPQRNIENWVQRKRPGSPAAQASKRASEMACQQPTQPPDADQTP
As for `CCOC(=O)c1ccc(NC2c3ccccc3C(=O)N2c2cccnc2)cc1` (configuration not stated), the inhibition was 1.04% (inactive). Take `COc1ccc(-c2noc3c2-c2nc(-c4ccc(C)cc4)sc2CC3)cc1`: the inhibition was 6.62% (inactive). For `CCN1CCN(CCC2Oc3cc([N+](=O)[O-])ccc3NC2=O)CC1` (configuration not stated), the inhibition is -2.08% (inactive). Take `Cn1c(O)c(C=NC2CC(C)(C)NC(C)(C)C2)c(=O)n(C)c1=O`: the inhibition is 1.39% (inactive).

Consider `O=C(NCCO)Nc1ccc2nc(-c3ccco3)c(-c3ccco3)nc2c1`, for which the inhibition was 19.4% (active). Take `CCc1ccc(N(CC(=O)NCc2ccc(F)cc2)C(=O)c2csnn2)cc1`: the inhibition is 1.98% (inactive). Consider `CCc1c(C)sc(NC(=O)c2ccco2)c1C(=O)N1CCOCC1`, for which the inhibition was 13.4% (active). For `Cc1ccc(-n2ncc(C(=O)NCc3ccc4c(c3)OCO4)c2NC(=O)c2ccco2)cc1C` the value was 6.03% (inactive). Consider `Cn1cnc([N+](=O)[O-])c1Cl`, for which the inhibition is 2.48% (inactive).

As for `COc1cc(C(=O)Nn2c(O)c(C3=c4ccccc4=NC3=O)sc2=S)ccc1O`, the inhibition was 4.03% (inactive). Under `O=C(CCC(=O)c1ccc(Oc2ccccc2)cc1)Nc1cccc(Cl)c1` stands 3.77% (inactive); under `CCN(CC)CCOC(c1ccccc1)c1ccc(C)cc1` (configuration not stated), 13.5% (active). `CCC(=O)Nc1cccc(C2=NOC3(C2)C[C@@H](C(N)=O)N(C(=O)C(c2ccccc2)c2ccccc2)C3)c1` (some centres not stated): the inhibition is 7.01% (inactive). For the compound `Cc1ccc(-c2csc3ncnc(OCC(=O)NC(=O)NCc4ccco4)c23)cc1`, the inhibition was 2.74% (inactive). On to `Cc1sc2nc(SCC(=O)NCCO)n(C)c(=O)c2c1C`, for which the inhibition is 3.09% (inactive). For the compound `CCOC(=O)C1=C(c2ccccc2)NC(SCC(=O)NC2CCCCC2)=C(C#N)C1c1ccco1` (configuration not stated), the inhibition was 2.37% (inactive).

Turning to `COc1cc(/C=N/N2C(=O)CSC2=S)ccc1O`, the inhibition is -0.65% (inactive).

As to `COc1ccccc1Cn1c(=S)[nH]c2cc(C(=O)NCc3cccnc3)ccc2c1=O`, the inhibition was -2.96% (inactive). Under `COC(=O)c1ccc(S(=O)(=O)N2CCN(C)CC2)n1C` stands -8.72% (inactive); under `O=C(NCc1ccc(C(=O)N2CCC3(CC2)OCCO3)cc1)c1ccc2c(c1)OCO2`, 18.9% (active); under `COc1ccc(OC)c2c1C(=O)c1ccccc1C2=O`, 1.18% (inactive). With `COc1cccc(NC(=O)C(Sc2nnc(Nc3ccccc3C)s2)c2ccccc2)c1` (configuration not stated), the inhibition is -3.98% (inactive).

Take `COC(=O)c1cc(-c2ccccc2)n[nH]1`: the inhibition is 1.61% (inactive). For the compound `Cc1csc(N/N=C/c2ccc(O)c([N+](=O)[O-])c2)n1`, the inhibition was 13.8% (active). Turning to `N#CC12CNCC1CN=N2` (configuration not stated), the inhibition is 15.5% (active). For the compound `CC(=O)c1ccc2c(c1)C1C=CCC1C(c1ccc(S(=O)(=O)N3CCOCC3)cc1)N2` (configuration not stated), the inhibition was 0.66% (inactive). As to `Cc1ccc(NC(=O)COC(=O)Cn2cnc3ccccc32)c([N+](=O)[O-])c1`, the inhibition was -0.59% (inactive). Regarding `O=c1cc2c(=O)oc3cc(O)c(O)oc3c2c(O)c1O`, the inhibition was 16.8% (active).

With `Cc1cc(C(C)(C)C)oc1C(=O)N(CC(=O)NC1CCCC1)Cc1ccccc1`, the inhibition was -0.33% (inactive). Turning to `COc1ccc(CN2CCn3ncc(C(=O)Nc4cc(C)cc(C)c4)c3C2=O)cc1`, the inhibition was -5.28% (inactive). As for `O=C(/C=C/c1ccccc1)Oc1cccc2cccnc12`, the inhibition is 0.34% (inactive). With `O=c1cc[nH]c2c(C(F)(F)F)cccc12`, the inhibition was 2.39% (inactive). Regarding `FC(F)Oc1ccc(NC(=S)NCCc2ccccn2)cc1`, the inhibition is -3.82% (inactive). For `COc1cc2c(cc1NC(=O)Cn1cnc3c1c(=O)n(C)c(=O)n3C)oc1ccccc12`, the inhibition was 9.92% (inactive).

Turning to `C=CCn1c(O)c(C=NCCN2CCOCC2)c(=O)[nH]c1=S`, the inhibition was -1.69% (inactive). In the case of `CCOC(=O)C1(Cc2ccc(Cl)cc2)CCN(C(=O)C2CCCO2)CC1` (configuration not stated), the inhibition is 1.7% (inactive). For `COc1cccc(C(=O)CSc2nnc(-c3cccs3)o2)c1`, the inhibition is 4.7% (inactive). As to `Cc1ccc(C2=CSC3=NS(=O)(=O)CCN23)cc1`, the inhibition was -2.55% (inactive).

`COc1cc(NS(=O)(=O)c2ccc(Nc3nc(-c4ccccn4)cs3)cc2)nc(OC)n1`: the inhibition was -0.88% (inactive).

As for `CCOc1ccc(N2C(=O)CS/C2=C(\C(Cl)=C(Cl)Cl)[N+](=O)[O-])cc1`, the inhibition is 7.22% (inactive). As for `COc1ccc(/C=N/c2c(-c3ccc(OC)cc3)nc3n2CCS3)cc1`, the inhibition is -0.71% (inactive). In the case of `COc1cccc2c(=O)n(CC(=O)N3CCc4ccccc43)ccc12`, the inhibition is 1.33% (inactive). For `O=C(O)/C=C/c1ccc(O)c(O)c1` the value was 5.24% (inactive).

With `O=C(N/N=C/C1=Cc2ccccc2OC1)c1ccncc1`, the inhibition was -1.23% (inactive). For `COC(=O)c1ccccc1NC(=O)Nc1cccc(C)n1` the value was 1.31% (inactive). Under `CC1CCN(c2ncnc3ccccc23)CC1` stands 2.04% (inactive); under `O=C(NCCCN1CCOCC1)c1sc2cc(F)ccc2c1Cl`, -2.73% (inactive). Turning to `CC(C)Oc1ccc(C2CC(=O)NC3=C2C(=O)CCC3)cc1` (configuration not stated), the inhibition was -5.28% (inactive). Turning to `COc1ccc(CN2C(=O)NC(=O)/C(=C/c3ccc([N+](=O)[O-])s3)C2=O)cc1`, the inhibition was 6.92% (inactive). For `CC(=O)N1CC=CC1(C)C(=O)NCc1cc(F)cc(C(F)(F)F)c1` (configuration not stated), the inhibition was -2.53% (inactive).

For `CCOC(=O)C1=C(C)N(C)C(=O)NC1c1c(C)nn(-c2ccccc2)c1C` (configuration not stated), the inhibition is -0.97% (inactive).

Consider `COc1ccccc1C1=NNC(=NCc2ccccc2)SC1`, for which the inhibition was -1.42% (inactive). For `COc1cc(CNn2cn[nH]c2=S)cc(Cl)c1OCc1ccccc1`, the inhibition was -2.33% (inactive).

In the case of `CCOC(=O)C1CCN(c2c(NCc3ccc(N(C)C)cc3)c(=O)c2=O)CC1`, the inhibition is 14.4% (active). In the case of `O=C(O)c1ccc(-n2cccc2/C=C2/NC(=O)N(c3ccccc3)C2=O)cc1`, the inhibition was 14.4% (active). Regarding `CC(NC(=O)c1ccco1)C(=O)OCc1cccc(Cl)c1` (configuration not stated), the inhibition was 2.75% (inactive). With `NC(=O)c1ccccc1NC(=O)CS(=O)(=O)Cc1ccccc1`, the inhibition was 14.6% (active). Consider `CCS(=O)(=O)NCCNc1ccc([N+](=O)[O-])cc1`, for which the inhibition was 1.84% (inactive). Under `S=c1nc(C2CCCCC2)[nH]c2ccccc12` stands -2.69% (inactive); under `O=C(O)c1cccc(-n2cccc2/C=C2/NC(=O)N(Cc3ccccc3F)C2=O)c1`, 7.3% (inactive); under `Nc1cc(C(=O)O)c(N)c2c1C(=O)c1ccccc1C2=O`, 12.9% (active). For `COc1cc(C=C2C(=O)c3ccccc3C2=O)ccc1O` the value was 10.6% (inactive).

For the compound `CCN(CC)S(=O)(=O)c1ccc(N2CCOCC2)c(NC(=O)Cc2ccccc2)c1`, the inhibition is -0.9% (inactive). Under `O=C1CSC(=S)N1/N=C/c1ccc(Cl)c([N+](=O)[O-])c1` stands 4.42% (inactive).

Take `Cc1ccc(-n2c(C)cc(/C=c3/sc4nc5ccccc5n4c3=O)c2C)cc1`: the inhibition was 0.75% (inactive). With `Cc1ccc(-n2c(SCC(=O)NC3CCS(=O)(=O)C3)nc3ccccc3c2=O)cc1` (configuration not stated), the inhibition is -6.07% (inactive). `O=C(O)Cn1nc(-c2ccc(F)cc2)oc1=O`: the inhibition is -1.78% (inactive). For the compound `Cc1nn(CCCC(=O)Nc2sc3c(c2C#N)CCC3)c(C)c1[N+](=O)[O-]`, the inhibition was -0.77% (inactive). As for `O=C(/C=C\c1ccco1)Oc1cccc2cccnc12`, the inhibition was 0.86% (inactive). `O=S(=O)(c1ccc(-c2nc3ccccc3s2)cc1)N1CCCC1`: the inhibition was 2.5% (inactive). Regarding `CCOc1cccc(NC(=O)/C(C#N)=C/c2cccnc2)c1`, the inhibition is 13.3% (active).

On to `Cc1cc(C)c(C#N)c(SCC(=O)c2ccccc2)n1`, for which the inhibition was 2% (inactive). Turning to `O=C(Cc1c(O)c2ccccc2[nH]c1=O)N(Cc1ccccc1)Cc1ccccc1`, the inhibition was 35% (active). Regarding `c1ccc(CNc2ncnc3c2ncn3C2CCCCO2)cc1` (configuration not stated), the inhibition is -1.2% (inactive). Turning to `CCN(CC)c1ccc(/C=N/N2CCN(Cc3ccccc3)CC2)c(O)c1`, the inhibition was -0.12% (inactive). On to `Cc1ccc(C)n1-c1sc2c(c1C(=O)O)CCCC2`, for which the inhibition is 11.2% (inactive).

Take `CCOc1ccc(/C=C(\C#N)C(=O)Nc2cccnc2)cc1`: the inhibition is -3.21% (inactive). For `CN(C)c1ncc(S(=O)(=O)c2ccc(Cl)cc2)c(-c2ccccc2)n1` the value was -0.58% (inactive); for `COc1ccc(N=c2ssnc2Cl)cc1`, 5.49% (inactive). For `Cc1cc(C)c2c(=O)n(CC(=O)NC3CCCC3)sc2n1` the value was 15% (active); for `COc1cc(C(c2c(O)c3ccccc3oc2=O)c2c(C)n(C)n(-c3ccccc3)c2=O)ccc1O` (configuration not stated), 22.1% (inactive); for `CN(C(=O)COC(=O)c1n[nH]c2ccccc12)c1ccccc1`, -0.77% (inactive). Consider `CCOc1ccccc1/C=N/NC(=O)CNC(=O)c1ccc(S(=O)(=O)N2CCOCC2)cc1`, for which the inhibition is 0.48% (inactive). For the compound `CC1CCC(NC(=O)c2ccc(/C=C3\Oc4ccccc4N(C)C3=O)cc2)CC1` (configuration not stated), the inhibition was -2.49% (inactive). As to `Cn1c(=NC(=O)CN2C(=O)C3CC=CCC3C2=O)sc2ccccc21` (configuration not stated), the inhibition is -0.18% (inactive). Take `COC(=O)N1CCN(CCc2ccccc2)CC1`: the inhibition was 0.78% (inactive). Under `C=CCOc1ccc(C2C(C(=O)c3ccco3)=C(O)C(=O)N2c2nnc(C)s2)cc1` (configuration not stated) stands -3.01% (inactive); under `CC(C)OC(=O)c1cccc(C(=O)Nc2cccc(NC(=O)c3cccc(C(=O)OC(C)C)n3)n2)n1`, 2.69% (inactive).

As to `CCOc1ccccc1NC1=C(Cl)C(=O)N(c2ccccc2)C1=O`, the inhibition is 0.96% (inactive). Turning to `c1ccc(CSc2nnc(-c3ccco3)n2Cc2ccco2)cc1`, the inhibition is 13% (active). For the compound `CC(C)CCN1CCN(CC(c2ccccc2)c2ccccc2)CC1CCO` (configuration not stated), the inhibition is 14% (active). For the compound `Cc1cc(NC(=O)CSC2=Nc3ccccc3C3=NC(Cc4ccccc4)C(=O)N23)n[nH]1` (configuration not stated), the inhibition is -1.18% (inactive).

These data come from PubChem BioAssay AID1376 (SRMLSC, 2008).
